Anthrax LF prot – anthrax lethal factor protease inhibition. P15917. multiplex microsphere protease cleavage assay, LF. inhibition, % at 10 µM. 360,000 compounds, 0.12% hits. AID 588501; also: plate controls were buffer without enzyme for full effect and enzyme alone for no effect
PfHsp40 yeast – restores yeast growth despite PfHsp40 toxicity; S. cerevisiae expressing PfHsp40, growth rescue, ATP luminescence; growth rescue, % at 12.5 µM; 340,000 compounds, 0.68% hits; AID 504582; in the data active = growth rescue above about 28%, passing the limit was not always enough; inconclusive = no clear call, values can overlap the other calls;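 also: yeast W303a lacking pdr1 and pdr3 grown in galactose medium; growth measured after three days at 30 °C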
MazF activator – MazEF (E. coli) toxin RNase activation; P0AE70; FAM/BHQ RNA-DNA oligo cleavage fluorescence, 5 h; activation, % at 20 µM; 350,000 compounds, 0.32% hits; in the data active = activation above about 50%
BoNT-F LC inh – BoNT F light chain protease inhibition; Multiplex microsphere protease cleavage assay, flow cytometry; inhibition, % at 10 µM; 360,000 compounds, 0.22% hits; AID 588497; in the data active = inhibition above about 35%, passing the limit was not always enough; inconclusive = no clear call, values can overlap the other calls; also: plate controls were buffer without enzyme for full effect and enzyme alone for no effect
Bead autofluor – flagged as autofluorescent in microsphere protease counterscreen | 360,000 compounds, 3.1% hits | AID 624483 | fluorescence intensity (test concentration not listed) | compound autofluorescence counterscreen, microsphere flow cytometry; hits give high values; in the data active = fluorescence intensity above about 16000; inconclusive = no clear call, values can overlap the other calls
BoNT-A LC inh2 – blocks Botulinum neurotoxin A light chain protease; 360,000 compounds, 0.17% hits; multiplex microsphere protease substrate cleavage, flow cytometry; inhibition, % at 10 µM; AID 588499; also: plate controls were buffer without enzyme for full effect and enzyme alone for no effect
Starred values were filed as active, the others as inactive; u = inconclusive; x = no result shown. Most compounds without a hit are left out; they make up all but 4.3% or so of the library. Rule as the data show it, unless noted: active = inhibition above about 30%; inconclusive = no clear call, values can overlap the other calls; inactive = below that.

SMILES	Anthrax LF prot	PfHsp40 yeast	MazF activator	BoNT-F LC inh	Bead autofluor	BoNT-A LC inh2
CCn1c(SCC(=O)Nc2ccc(C)cc2)nnc1-c1cnccn1	-0.8	0.5	4.4	2.7	5209	-0.9
CCCNC(=O)Cn1c(=O)/c(=C\c2ccc(-c3ccc([N+](=O)[O-])cc3)o2)s/c1=C\C(=O)C(C)(C)C	9.1	0.8	86.4*	15.7	12168	13.1
CC(=O)c1cccc(OCc2cc(C(=O)N3C[C@@H](C)O[C@@H](C)C3)no2)c1	1.4	1.0	4.6	4.0	5153	0.4
CC(C)NC(=O)CCNS(=O)(=O)c1ccc(Br)cc1	-1.0	-0.1	-5.8	-2.8	24137*	-2.6
COc1ccccc1C1=CN(Cc2ccccc2)CCC1=O	-7.5	0.7	2.3	-9.1	3622	-0.8
O=C(CSc1ncccn1)NCCC1=CCCCC1	0.3	0.0	6.5	3.4	5183	1.8
CC(=O)N1N=C(c2ccc3nccnc3c2)CC1c1ccccc1 (stereo unspecified)	-8.2	0.3	-4.7	2.2	20160*	1.1
O=S(=O)(NCc1cccs1)c1cccc2cccnc12	0.1	8.6	1.4	-2.8	17165*	-2.2
COc1ccc(S(=O)(=O)NCCC(=O)NCc2ccccc2)cc1	-3.5	0.0	2.0	1.2	21763*	3.4
Cc1nc2ncnn2c(C)c1CCC(=O)N1CCOCC1	-4.7	0.3	-1.1	5.2	22539*	1.5
CC(NC(=O)c1cccc(F)c1)C(c1cccs1)N1CCN(C)CC1 (stereo unspecified)	0.8	-0.1	-2.2	-4.9	23669*	-4.6
Cc1ccccc1OCCN=Cc1c(O)n(C)c(=O)n(C)c1=O	1.1	-0.5	1.0	2.8	22922*	1.7
NC(=S)Nc1cc2ccccc2c2ccccc12	-2.7	6.2	-0.8	-1.2	19680*	u
C[C@@H]1CN([C@H](C)CO)C(=O)c2cc(NC(=O)c3ccncc3)ccc2O[C@@H]1CN(C)C(=O)Nc1ccccc1	6.3	9.8	5.4	-1.1	2690	1.2
COc1ccc(-c2c3c(cc4ncn(Cc5ccccc5)c24)COC3=O)cc1	-6.0	-0.2	-0.5	-7.1	2985	-0.4
CCOC(=O)C1CCCN(S(=O)(=O)Cc2ccc(Cl)cc2)C1 (stereo unspecified)	-4.7	0.0	4.9	14.9	3462	2.3
Cc1ccc(S(=O)(=O)N2CCOC23CCN(C(=O)c2ccc(Cl)cc2Cl)CC3)cc1	x	2.7	3.0	x	x	x
N#CCCn1cc(C(=O)CN2C(=O)NC3(CCCCCC3)C2=O)c2ccccc21	-3.8	-1.6	6.2	1.2	3339	1.5
CCCCn1c(O)c(C(CC)=NCc2cccnc2)c(=O)[nH]c1=O	0.4	0.9	-4.7	0.6	22114*	0.5
Cc1ccc(S(=O)(=O)Nc2ccc(S(=O)(=O)Nc3nccs3)cc2)cc1C	1.5	1.3	-0.9	-5.3	3831	0.6
COc1ccc(-c2csc(NC(=O)CN3C(=O)C4CC=CCC4C3=O)n2)cc1OC (stereo unspecified)	-0.7	0.4	-5.3	2.3	5283	0.7
CC(=NNC(=O)c1cccs1)c1ccc2c(c1)OCCO2	-1.4	0.0	0.0	-4.9	3052	0.0
COCCCN1C(=O)C(=O)/C(=C(/O)c2ccccc2)C1c1ccc(N(C)C)cc1 (stereo unspecified)	1.0	-0.1	0.3	-4.2	11458	-0.4
C#CC(C)(C)NC(=O)c1ccc(-c2ccccc2F)cc1	-12.6	0.0	-0.1	u	3677	-7.7
O=C(c1cccc(Br)c1)c1cn(-c2ccccc2)nc1C(=O)c1ccccc1	-7.0	-0.8	4.7	-14.7	24853*	u
SMILES	Anthrax LF prot	PfHsp40 yeast	MazF activator	BoNT-F LC inh	Bead autofluor	BoNT-A LC inh2
COC(=O)CSc1nnc(CNC(=O)c2ccc(S(=O)(=O)N3CCCCC3)cc2)n1C	0.6	1.1	-3.6	-3.8	24100*	-0.8
CCCNC(=O)CN1C(=O)c2ccccc2Sc2ncccc21	29.6*	0.8	1.5	-0.6	3990	2.4
CC(C)Nc1nc(NC(C)C)nc(N(C)C(N)=O)n1	-0.9	-0.2	7.1	2.2	19916*	1.8
CCOc1ccc(NC(=O)C2CCCN(c3nc(C)cc(C)n3)C2)cc1 (stereo unspecified)	-3.7	0.6	8.6	-1.7	3757	-1.8
Cc1ccc(C)c(-n2nnnc2SCC(=O)NCCC2=CCCCC2)c1	-2.1	0.6	-3.4	-2.3	16990*	-0.5
COc1ccccc1NC(=O)c1cccc(N2C(=O)C3C4C=CC(C4)C3C2=O)c1 (stereo unspecified)	0.5	-0.2	2.0	-3.4	6286	-2.5
CCCCNC1c2ccccc2C(=O)N1Cc1ccccc1 (stereo unspecified)	24.0	-0.3	5.8	20.9	3399	0.7
COc1ccc(S(=O)(=O)NCCCCNS(=O)(=O)c2ccc(OC)cc2)cc1	-1.2	1.0	-3.1	-0.2	6670	-0.8
COc1ccc2c(c1)Cc1sc(NC(=O)c3cccs3)nc1-2	-4.5	0.4	2.8	2.7	18806*	2.6
Cn1c(O)c(/C=N/c2ncccn2)c(=O)n(C)c1=O	3.9	-0.6	0.5	4.0	21865*	1.6
CC(=O)NC(Cc1cc(C)ccc1C)C(=O)N1CCN(C(=O)c2ccc(Br)cc2)CC1 (stereo unspecified)	-1.7	1.7	2.3	0.7	2462	-0.3
C(#Cc1ccccc1)C[N+]1(CC#Cc2ccccc2)CCCCC1	-3.6	0.9	56.9*	-2.0	4625	-1.6
COc1ccccc1S(=O)(=O)Cc1ccc(C(=O)N2CCN(c3cccc(Cl)c3)CC2)o1	4.3	5.1	6.6	-1.2	9609	0.6
C=CCn1c(SCC(N)=O)nnc1-c1cc(Br)ccc1O	-4.2	0.4	0.3	-0.7	21322*	u
Cc1ccc(Cn2ccc(NC(=O)c3cc(-c4ccc(F)cc4)on3)n2)cc1	0.3	-0.2	-14.2	-2.7	24044*	-1.4
CCOc1ccc(-c2cc(C(=O)N3CCN(c4ccccn4)CC3)c3ccccc3n2)cc1	-0.5	3.6	-4.4	-0.1	22531*	-0.6
COc1nn(CC(=O)N2N=C(C)CC2(O)C(F)F)cc1[N+](=O)[O-] (stereo unspecified)	0.1	0.7	0.5	-5.1	3336	0.0
Cc1ccccc1NC(=O)C1c2cccc[n+]2CC(=O)N1c1c(C)cccc1C (stereo unspecified)	1.2	-1.2	62.9*	-10.8	4668	5.7
CCCSc1nc(N)c(C#N)c(-c2ccc(C)cc2)c1C#N	-1.1	-0.8	0.1	-22.2	5150	-0.8
O=S(=O)(c1ccccc1)c1nc(-c2ccco2)oc1NCCCN1CCOCC1	-1.8	-0.2	9.8	16.2	4174	0.6
O=C(c1[nH]c(C(F)(F)F)nc1-c1ccccc1)N1CCN(C/C=C/c2ccccc2)CC1	-2.1	x	x	-4.7	5948	-0.1
CC(=O)Nc1ccc(NC(=O)CCCCCn2nnc3ccccc3c2=O)cc1	-1.0	0.1	9.2	-4.9	3142	-0.4
COc1ccc(S(=O)(=O)N2CCOCC2)cc1C(=O)Nc1ccc(N2CCCCCC2)cc1	-14.6	-0.1	-0.6	-12.5	2876	-0.3
CSc1nnc(-c2ccc(O)cc2)n1C	1.8	0.1	11.9	3.5	21757*	4.6
O=S(=O)(Nc1cccc(-c2cn3c(n2)SCC3)c1)c1ccccc1	-0.7	0.9	0.9	-2.1	5473	0.8

Compound activity: PubChem, several laboratories
